Pf Dd2 inh – Plasmodium falciparum Dd2 growth inhibition; P. falciparum Dd2 growth, SYBR Green, 72 h; Potency, µM (top dose mostly 28.9 µM), for inactives: at the highest dose activity, negative = inhibition, actives largely listed as inhibitors; hit rate 4.3% among 120,000; AID 1347417; active = well fitted inhibition curve with a large enough effect;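 also: plate controls were DMSO vehicle for no effect and reference drug for full effect; nearly all actives have a fitted effect of over 65% in size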
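Infected erythrocytes (Dd2, 0.3% parasitemia, 2.5% hematocrit final) are added to compound in RPMI-1640/Albumax II medium, grown 72 h at 37C in low oxygen, then lysed with saponin/Triton-X containing SYBR Green and read by fluorescence.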
* = called active by the depositor; i = inactive; [ ] = dose if it differs, or a comment. Shown is part of a subset that was picked to be rich in hits. Potency is read from the fitted curve at half-maximal effect.

SMILES | Pf Dd2 inh
CC(=O)N1CCC(NC[C@H]2O[C@H](Cc3cc(COc4ccccc4)on3)CC[C@@H]2O)CC1 | i
Cc1oc(-c2ccc(Cl)cc2)nc1CN1C(=O)CN=C(c2ccccc2)c2cc(Cl)ccc21 | i
O=C(c1ccc(F)cc1)N1CCCC(CN2CCOCC2)CC1 (configuration not stated) | -19%
C[C@@H]1CN(C(=O)Cc2cc(F)cc(Cl)c2)CC[C@]1(C)O | -1%
O=[S+]1([O-])NC2(CCN(Cc3ccncc3)C2)CNc2ccccc21 (configuration not stated) | 5%
Cc1cccnc1NCCNC(=O)c1ccc(S(N)(=O)=O)cc1 | 1%
Cc1ccc(NC(=O)CN2C(=O)NC3(CCCCC3)C2=O)c(Cl)c1 | 9%
Cc1ccc(C(=O)Nc2nc3n(n2)C(c2ccc(F)cc2)C=C(c2ccccc2)N3)cc1 (configuration not stated) | 6.3µM*
CC(C)CN[C@@H]1C[C@H](COc2ccc(S(C)(=O)=O)cc2)[C@@H](O)[C@H]1O | 0%[44.1 µM]
O=C1Nc2ccc(-c3ccccc3)cc2C(=O)N2CCN(C(=O)c3cccnc3)C[C@H]12 | -25%[44.1 µM]
CCc1ccc(-c2nc3cc(NC(=O)c4ccc(C)c(C)c4)ccc3o2)cc1 | -12%
COc1ccc(-c2cc3c(=O)n(CCNC(=O)c4ccc(F)cc4)ccn3n2)cc1 | i
O=C1NC2(CCCN(Cc3cccnc3)C2)Oc2ccccc21 (configuration not stated) | -15%[44.1 µM]
CCCNC(=O)N(C1CCOCC1)C1CCN(C(=O)Cc2cccnc2)CC1 | -19%
COCCNC(=O)c1ccc(OC2CCN(Cc3cccc4c3OCO4)CC2)c(Cl)c1 | 7.1µM*
O=C(NC[C@H]1OC[C@@H](NC2CCCC2)[C@@H]1O)C1CCCC1 | i
CCC(=O)N1CCN(c2nc3c(s2)CC(C(=O)O)CC3)CC1 (configuration not stated) | -21%
O=C(NCCCN1CCCC1=O)c1cn2ccnc(-c3ccc(F)cc3)c2n1 | -14%
O=C(N[C@@H]1COCC[C@@H]1OCc1ccccn1)c1n[nH]c2c1CCC2 | 8%
CC(C)CCN1CCC2(CC1)C(=NC1CCCCC1)NC(=O)N2c1cccnc1 | 12%
COCCN1CC(C(=O)N(C)Cc2cc(Cl)ccc2OC)CCC1=O (configuration not stated) | -21%
O=C(O)c1cccc(-c2cc(C(F)(F)F)ccc2Cl)c1 | 4%
CCCCOc1ccc(-c2nonc2NC(=O)c2ccco2)cc1 | 42%
COc1ccc(NC(=O)Cn2ccn3nc(-c4ccccc4)c(CO)c3c2=O)cc1OC | 29%
O=C(N1CCC2(CCCCO2)CC1)C1(c2ccccc2)CC1 | i
SMILES | Pf Dd2 inh
CCO[C@H]1CN(C(=O)Cc2c(C)[nH]c3c(F)cccc23)C[C@@H]1O | -5%
CCOc1ccc(CNC(=O)c2oc3c(c2C)-c2nn(Cc4cccc(Cl)c4)cc2CC3)cc1 | 11µM*
COc1ccc(-c2cnnn2-c2ccc(NC(=O)c3ccccc3OC)cc2)cc1 | 28%
CCOC(=O)c1[nH]c2c(c1Cc1ccccc1)C(=O)CC(c1ccc(OC)cc1)C2 (configuration not stated) | 11µM*
COc1ccccc1Nc1ncc2c(n1)CN(C(=O)c1ccnn1C)CCN2 | 3%[44.1 µM]
COc1ccc(-n2nc(C3CCN(C(=O)Cc4cccc(Cl)c4)CC3)[nH]c2=O)cc1 | -20%
Cc1cn2nc(C(=O)Nc3ccc(C)c(F)c3)cc2c(N(C)Cc2ccccc2)n1 | 10µM*
CC(C)NC(=O)C1c2ccccc2C(=O)N(Cc2ccco2)C12CCCCC2 (configuration not stated) | -15%
CCOc1ccc(C(=O)N2CCc3cc(OC)c(OC)cc3C2COc2ccc3c(C)cc(=O)oc3c2)cc1OCC (configuration not stated) | 3.2µM*
COc1ccc(CCN(Cc2ccccc2F)CC2(O)CCCNC2)cc1 (configuration not stated) | 13µM*
O=C(CO)N1CCCC(N2CCN(c3cccc(C(F)(F)F)c3)CC2)C1 (configuration not stated) | -1%
Cc1ccccc1Cn1c(=O)n(Cc2ccco2)c(=O)c2oc3ccccc3c21 | 9%
COc1ccccc1N1CCN(CCCNC(=O)c2cnn(-c3ccc(C)c(C)c3)c2C2CCN(C(=O)OC(C)(C)C)CC2)CC1 | 5.6µM*
O=C1CN(Cc2ccc(-c3cccs3)cc2)CCN1c1ccc(Cl)nn1 | -19%
Cc1ccc(C(C)CCN2CCC3(CC2)C(=O)N(Cc2ccccn2)C(=O)N3Cc2ccccc2)o1 (configuration not stated) | i
CC(C)CCN1CCC2(C1)C(=NC1CCCC1)NC(=O)N2c1cc(F)cc(F)c1 (configuration not stated) | 8.9µM*
O=C(c1ccc2c(c1)OC(F)(F)O2)N1CC2(Cc3ccccc3NC2=O)C1 | -7%
CSc1ccc(C(=O)N2CCN(Cc3ccccc3)CC(O)C2)cc1 (configuration not stated) | -5%
O=C1NCCCCCCN(C(=O)c2ccco2)[C@H]2CCC[C@@H]12 | 23%
COc1ccc(CC(=O)Nc2sc3c(c2C(=O)Nc2ccccc2)CCCCC3)cc1 | 0%
Cc1ccc(Cn2c(SCc3ccc(C(=O)NCCc4ccccc4)cc3)nc3ccncc32)cc1 | 6.3µM*
O=C(O)Cn1nc(N2CCN(c3ccc(F)cc3)CC2)ccc1=O | 25%
CC(=O)N1CCc2nn(CC(=O)N3CCN(c4ccccc4F)CC3)c(=O)cc2C1 | -6%
